# Screens from PubChem BioAssay.
# Pf growth 96h = P. falciparum growth inhibition at 96 hours; P. falciparum luciferase reporter growth, 96 h; Potency, µM (titrated, usually from 28.7 µM), inactives show top-dose activity change, negative = inhibition, actives largely listed as inhibitors; hit rate 6.9% among 320,000; AID 504834; active = well fitted inhibition curve with a large enough effect; inconclusive = small, poorly fitted or top-dose-only effect, or another doubt; inactive = no such curve, though single readings can be large or run the other way; also: potency is read from the fitted curve at half-maximal effect; % is scaled to controls: 0 for no effect and ±100 for the full control effect
#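 Erythrocytes infected with luciferase-expressing P. falciparum were dispensed at 2% hematocrit and 0.05% parasitemia (final), then incubated with compounds 96 hours at 37 C in 5% CO2. Luminescence after detection reagent addition reported growth.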
# SARS PLpro yeast = inhibitors of SARS-CoV papain-like protease in yeast; S. cerevisiae expressing SARS-CoV PLpro, growth rescue; Potency, µM (top dose mostly 32.9 µM), for inactives: top-dose activity, positive = growth rescue, hits mostly activators; hit rate 0.19% among 330,000; also: potency is read from the fitted curve at half-maximal effect; 0% is about no effect; nearly all actives have a fitted effect of over 55% in size
# Pf growth 48h = inhibits P. falciparum growth in the first generation, 48 h. P. falciparum luciferase growth in erythrocytes, 48 h. Potency, µM (doses to about 28.7 µM), for inactives: at the top dose activity change, negative = inhibition, usual class: inhibitors. hit rate 5.9% among 310,000. AID 504832; active = well fitted inhibition curve with a large enough effect; inconclusive = small, poorly fitted or top-dose-only effect, or another doubt; inactive = no such curve, though single readings can be large or run the other way; also: potency is read from the fitted curve at half-maximal effect; % is scaled to controls: 0 for no effect and ±100 for the full control effect
#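 Here the parasites carry a stable luciferase gene and grow inside erythrocytes in Albumax-based RPMI medium with compound for one erythrocytic cycle. Activity is scored as loss of luminescent signal.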
# CHX counter = counter-screen hit for Shiga toxin inhibitors, cycloheximide; cell reporter, cycloheximide protein synthesis inhibition counterscreen; max response, %; hit rate 12% among 300,000; AID 2314; in the data active = max response mostly above about 13%, no sharp cut-off; inactive = mostly below about 14%; also: read at 38.3 µM for the half of the compounds with a filed dose; 0% is about no effect
# Shiga inhibitor = Shiga toxin inhibition. Vero cells, Shiga toxin protein synthesis inhibition reporter. inhibition, % at 38.7 µM. hit rate 9.2% among 290,000. AID 2315; in the data active = inhibition mostly above about 28%, no sharp cut-off; inactive = mostly below about 43%; also: 0% is about no effect
# NS1 function inh = influenza NS1 inhibition; Potency, µM (highest dose often 46.1 µM), for inactives: top-dose activity, positive = more growth; hit rate 0.4% among 270,000; AID 2326; also: potency is read from the fitted curve at half-maximal effect; actives are rising curves; nearly all actives have a fitted effect of over 50% in size
#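 In this qHTS, NS1 from influenza A is expressed in budding yeast, where it slows growth. Cells are switched from glucose to 2% galactose medium (pH 6.0, -URA), treated with compound, and growth recovery is read at OD600.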
# Active calls of the source: *; i = inactive; u = inconclusive; x = no result shown. The list is not random: actives were taken first. Their share in the collection is about 21%. Unless noted, calls follow the shape of the full dose curve.
SMILES,Pf growth 96h,SARS PLpro yeast,Pf growth 48h,CHX counter,Shiga inhibitor,NS1 function inh
CCCCNC(=S)N/N=C/c1cccc(OCC)c1O,1.5µM*,1%,u,12,30*,-8%
O=C(COC(=O)CCC(=O)c1ccc(F)cc1)Nc1ccc2[nH]c(=O)[nH]c2c1,6%,3%,16%,x,x,x
CC(C)COc1ccc(C(=O)OCC(=O)N(C)CC(=O)Nc2ccc(F)cc2)cc1,11%,-2%,6%,x,x,x
O=C(O)CC1c2ccccc2C=Cc2ccccc21,99%,0%,-4%,x,x,x
Cc1ccc2oc(C(=O)Nc3nnc(C)s3)c(C)c2c1,187%,1%,x,17*,50,-15%
Nc1c(C(=O)c2ccco2)oc2ccccc12,-6%,-1%,3%,21*,24*,x
Cc1ccc(NC(=O)C(=O)NNC(=O)c2cccs2)cc1,u,-2%,19%,29*,38,x
O=C(Cn1cc(C(F)(F)F)ccc1=O)N/N=C/c1ccc(Cl)cc1,44%,7%,40%,-1,-12,8%
CCCN(CC1CC1)c1nc(N)c(C#N)c(CC#N)c1C#N,u,12%,x,-1,23,1%
Cc1cc(-c2nnnn2-c2ccc(F)cc2)no1,-2%,0%,1%,-2,-5,1%
COc1ccccc1NC(=O)COC(=O)COc1cccc2c1OC(C)(C)C2,12%,x,-13%,x,x,x
O=C(COC(=O)c1cc(Cl)ccc1[N+](=O)[O-])NCc1ccc(Cl)cc1Cl,14%,-9%,5%,-2,11,1%
c1ccc2sc(NC3=NCN(C4CCCCCC4)CN3)nc2c1,u,8%,u,-2,-7,-17%
COc1ccc(/C=C2\SC(=O)N(CCNC(=O)CCS(=O)(=O)c3ccc(C)cc3)C2=O)cc1,16%,-29%,156%,70*,110*,14%
O=C(NCCN1CCOCC1)c1ccc(=O)n(Cc2ccc(Cl)cc2)c1,0%,-4%,-2%,8,-6,-4%
O=C(CSc1nnc(-c2ccccn2)o1)Nc1cccc(Cl)c1,85%,0%,231%,13,31,9%
O=C(NCCCN1CCOCC1)c1cc(C(=O)C2CCCCC2)c[nH]1,0%,2%,10µM*,-5,-5,x
O=C(CC1C(=O)NCCN1C(=O)c1ccc([N+](=O)[O-])cc1)Nc1ccc(F)cc1 (stereo not drawn),7%,0%,-14%,2,-5,1%
Cc1nn(CC(=O)NCCCN2CC(C)CC(C)C2)c(=O)c2cccn12 (stereo not drawn),10µM*,-3%,26%,-8,-4,-12%
Cc1ccc(-c2nnc(Nc3ccc4c(c3)OCO4)c3ccccc23)cc1S(=O)(=O)NC(C)C,u,13%,2.9µM*,-2,-8,-36%
CC1(C)Oc2ccc3ccc(=O)oc3c2/C(=C/Nc2cccc(O)c2)C1=O,81%,-7%,13µM*,1,-17,x
CCC(=O)N1CCC2(CC1)Oc1ccc(F)cc1C(=O)C21CC(c2cccnc2)=NO1 (stereo not drawn),27%,1%,48%,-2,17,-4%
CC(C)(C)NC(=O)/C=C/c1cccs1,77%,-7%,39%,17*,22,x
Cc1ccc(NC(=O)N2CCCCCC2)c(C)c1,19%,1%,67%,50*,62*,15%
O=C(NCCc1ccncc1)c1ccc2nc(Cc3cccc(Cl)c3)oc2c1,-44%,-1%,10%,0,-10,-29%
SMILES,Pf growth 96h,SARS PLpro yeast,Pf growth 48h,CHX counter,Shiga inhibitor,NS1 function inh
O=C(COc1ccccc1)N1CCCCCCC1,1%,1%,11%,-2,11,5%
CCOc1ccc(Cc2c(C)[nH]c3ccc(C(=O)O)cc3c2=S)cc1,-26%,3%,3%,1,-6,24%
CCSc1ccccc1C(=O)Nc1cccc(OC)c1,u,-15%,-20%,15*,69,-15%
COc1ccc(NC(=O)c2coc3ccccc23)cc1OC,-23%,3%,19%,20*,71*,-45%
O=C1CN2NC(=S)N(c3ccccc3)C2=CN1c1ccc(Cl)cc1,11%,0%,8%,-2,-10,2%
CC(NC(=O)OCc1ccccc1)C(=O)OCN1C(=O)c2ccccc2C1=O (stereo not drawn),12µM*,3%,13%,-2,-11,-97%
CCCCn1c(O)c(/C=C/C=C/C=Nc2ccccc2)sc1=S,u,-5%,u,11,48,x
N/C(=N\OC(=O)c1ccc2ccccc2c1)c1ccncc1,14%,-2%,u,37*,117*,-36%
CC(=O)c1ccc(NC(=O)CSc2nc(N3CCOCC3)nc(N3CCOCC3)n2)cc1,16%,1%,u,42*,62*,5%
Cn1c(SCC(=O)C(C)(C)C)nnc1-c1ccncc1,5%,10%,x,-4,-14,8%
CC1SCC(NC(=O)c2cccc(Cl)c2)CS1 (stereo not drawn),45%,-1%,39%,20,46,-6%
COc1ccc(C)cc1-n1nnnc1SCC1CCCO1 (stereo not drawn),u,-3%,x,11,-3,-4%
Cc1cccc(C2(c3cccc(C)c3)CC2C(=O)NCC2CCCO2)c1 (stereo not drawn),-13%,5%,-3%,-3,14,-15%
CN1CCN(C(=O)c2ccc3c(=O)n(CCc4ccccc4)c(=S)[nH]c3c2)CC1,x,x,x,x,x,-2%
Cc1[nH]c2ccccc2c1SCc1nnc(SCc2ccc(Cl)cc2)n1C,u,1%,15µM*,-3,-2,0%
O=C(CSc1ncccn1)N1CCCc2ccccc21,u,2%,45%,11*,28,x
COc1ccc(S(=O)(=O)N2CCCCCC2)cc1C(=O)N(C)Cc1ccc(C(C)(C)C)cc1,13µM*,0%,u,0,-13,17%
C/C(=N/NC(=O)c1ccc(C)s1)c1ccncc1,u,11%,36%,30*,60*,-3%
COc1ccccc1C/C(N)=N/OC(=O)c1cccc([N+](=O)[O-])c1,u,-35%,12µM*,5,47,2%
